From PubChem BioAssay AID1508600 (Functional Genomics Laboratory (NCATS/FGL), 2020)
About 3,700 (7%) of roughly 53,000 sequences were called active. This is one part of a sample in which actives are shown more often than they occur.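 How the source made its calls: active means gene knockdowns whose robust z-score for IL-1 alpha signal is at least 2 or at most -2, so actives lie on both sides; inactive means the rest.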

Assay: Components of the Cytosolic LPS Sensing Pathway: Gene Identification via Genome-wide siRNA Screen;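 further: robust z of the log signal after scaling to non-targeting control siRNA wells of the plate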
Conditions: RAW264.7 macrophages, IL-1a HTRF, actives lie on both sides, screened at 100 nM (by protocol), cells primed 5 h with Pam3CSK4 first
How it was run: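 Cells (RAW264.7, 1×10^4 per well) were transfected with siRNA at 100 nM and cultured 48h at 37 degrees C. Pam3CSK4 was added for 5 hours; LipidA transfection followed for 24 hour. IL-1a was then measured by HTRF.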

z-score, inactive:
GGGACAACACUCUUUUACUTT against Nab2 0.696, CCUUAUCUGGAGUGCGAGATT against Gpr158 0.452, CCAAGGCCAUCUCAUUUUCTT against Olfr749 0.511, GGAAUUUCAAAGAGACAAATT against Cyfip1 -0.423, GGAGAUGAGGAAGCUCUUCTT against Usp4 -0.747, CCCAGGGUACCUCACAUCUTT against Nrp1 -0.595, GGCUGUGCAAGCAAAACCUTT against Mad1l1 -1.43, GGCAUCUGAGUGAUAUAAATT against Dcps 0.109, GCAUGUUUGGAUUGCUAUUTT against Olfr653 0.999, GGCAUCUCUGAGUUACAUUTT against Snu13 0.695, GCCAGCGUACUCUUUUUAUTT against Ocln -0.694, GGUCAUCAGCUUGUAACCATT against Mmadhc -1.37, GGUGCAUGGAAAAAAAUUATT against Neil2 -0.691, GGGCAGGAACAAAAGAAGCTT against Dsc1 0.165, CGAGUAUCCCGUCAAGUUGTT against 6820408C15Rik -0.699, GGGUGUGGCUGACUUUGAUTT against Otof -0.429, GCUGUUGAUUGUAAGCAAUTT against Mtap 0.0958, GGAAGCCACGGUCAUGUGUTT against Trim9 0.746, CGACCAGAUGAACUGGUGUTT against Smg9 0.929, CCUAUAACAUCCACCUUCATT against Yipf3 -0.508, GGUGAAUGCAAGAUCACCUTT against Myl1 0.343, GGUGAAGAUUGACAAGAAATT against Spout1 0.254, GCAUAACCAAGUGUGAUGCTT against Actrt2 -0.439, GUGGAUACGUGGGAAAGUCTT against Nmnat1 0.0316, GGCUGUCCAGACUAGUUCUTT against Lsm14b -0.317, GCGAUUGAUGAAUUUCGACTT against Atp9b 0.616, GCUCGGUAGGUAUUUUCUGTT against Tmem164 -0.13, GAUCUGGCUGCUUCUUACCTT against Porcn -0.623, GCAGAAACGAUUGUACCAUTT against Ar 1.37, GAUUUUCCUGCUCACAAUGTT against Olfr1269 1.03, GCCUCGAUUCACCAAGUGUTT against Ghr -0.663, GGUUUUGGUAUCUCCAUGGTT against Olfr2 -0.48, GGUAAUGGGAGCUAGUUUATT against 6330549D23Rik -0.259, GGAACCCAUCUCUCAAGCATT against Atp5g1 0.563, GGAGAACCAGAUCCUGAUCTT against Mypop 0.511, GGCUCUGGUCCAAGAAAUGTT against C4b -0.176, GGGAUCAAUGGCUACCUGUTT against Slc7a10 -0.0112, AGUCAAGACCCAUAGAAAATT against Ociad2 -1.87, GGCUCACAAUUGCUGUGUATT against Psg23 -0.566, GGAGUAUUAUGAAGUGUUGTT against Aip 0.108, GGGUUCUGCAUGUUGAUUCTT against Chm -0.853, CCAUUUGAUGACAGUAAUATT against Olfr178 1.03, GGCUCUGCCAUUUUCCCUUTT against F12 -1.24, GAUCUAGGACAGCUUAGAUTT against Avpr1b -0.955, GGGACAGUUGACUUUUUAUTT against Cntn4 0.147, GGAUGGAGAUUAUGAAGAGTT against Pcsk9 -0.248, GGAGAUGAGGUGAAGUGGATT against Acsm4 -0.213, GGGAAGAGCAUGUUUGCUGTT against Surf4 0.982, GGACCAAUGUUUUCUUCCUTT against Gngt2 0.773, CGGUUAGUCUGUCAGUAUCTT against Xrcc3 0.488, GGCAAUACUGGAAGGGUGUTT against Eps15 -1.03, GCAACAACGAGUCAUGGCUTT against Plcd1 -0.502, GCUUGGUGUAAUCAUGCGCTT against Prl7d1 0.314, CCAUUUAUAUCAGGCAUCATT against Lrit1 -0.647, GUCCUGAAGAAGCUCAAGATT against Cartpt -0.513, CCAUUAAUUACGUGUUUGUTT against Dixdc1 -0.104, GGAAAGUAACUAAAGGCAATT against Arl8b 0.274, GGAUCCUCACCAAGAUUACTT against Mrps22 0.391, GGGAGAAGCAAUUUUUAACTT against Gpr34 0.132, CCUCUGUUGAACCAUCAUUTT against Gpr21 0.127, GCAAUCUAUAAGAGGUACATT against Axin2 1.79, CCUAUGUAACACAAACAUUTT against Orc5 0.721, GCACUGGAAAAUUUCUAAUTT against Vmn2r7 -0.0531, CCAGUGACAUUCAAUACCUTT against Lrif1 -1.52, GGAUGUUAUUCGCCACGCGTT against Zfp335 -0.134, GGCAGUCAAUAGUGGCCUGTT against Bcor 1.12, GGAGGAAAAUCAGACAGGATT against Olfr1419 -0.13, GGUGCAAAGCUUGAAAAUGTT against Gpr150 -0.324, GGUGGUCUACAGAAAAUUCTT against Ncf1 -0.908, CGACGACUAGACCUCAUCUTT against Dtx4 -0.624, GCUGCACGCACUGAUCAAGTT against Tjap1 1.02, GGUGUCUGACUUUAAGAAGTT against Foxred1 -0.247, GAGAACAAGCCUAAGCCCATT against V1rb5 1.44, GGACAGGAAGGUCAUCCCUTT against Sntb2 -0.568, GGAGCAGACUUUAAAAUGATT against Stau1 -0.626, GGAAUUCCACCUAAAAUUGTT against Ttn 1.32, GGAAGUGGAACACAUGAUCTT against Zfp346 -0.449, GGAUAUUCUUCUUAAGCAGTT against Agbl5 -0.168, GGAUUCCACAAUUUUUGUATT against Ncoa6 -0.399, GGACCAGGUCCGUUGGAAUTT against Efna1 0.636, GGAAAUCAGAGCUGAGUUATT against Ankrd6 0.0763, GGUGUGAUUGAAGAAGCGGTT against Gpr37 -0.463, GGCAAUAAUAAAUAGCACCTT against Homer1 0.8, CCUCAUUGAGUUUUGAAGATT against Dtd2 -0.329, CGGAUCUUGUCAAUAACCATT against Angptl1 0.295, GCCUAUGUAAAUAGUGCUGTT against Mt3 0.549

z-score, active:
GGAAAUUCAAAAAGUGUGUTT against Aplf -2.25, CGGGCUGAUUCAACUGGUGTT against Kif1b 3.64, GGCCAUGGAGAACAUAUGCTT against Trpm8 -2.09, GGUGAUGUCAAGAGUUUUCTT against Hacd2 3.56, GGCUGUCUUCAUCUUAGAUTT against Copz2 -2.61, GGACAAAGUUGUUCCUUCUTT against Zfp13 -2.62, GGUAAAUGACAACUUUCUUTT against Slco6b1 2.92, CCUGCAUACGAAGUACAUATT against Bsg 2.75, GUACGUCAAGAGCCUGCGUTT against Fam110a -2.65, GCUGUUUGAGGUCAUUCAUTT against Urb2 4.71, GGCUUUGAGCAUGUUUUCATT against Hspb7 7.14, GUCUGAGCGACUGUCUCCATT against Mef2b -2.17, GGUAAAGACUGGAUGGCUATT against Art5 2.14, GGAUUAUGUAGAGGCCCAATT against Gngt2 -2.63, GGCUUUGGAAUGAGAGCUUTT against Dynlrb1 -2.07, GGUGCUGCUAUUCCUGCACTT against Gpam -2.03, GGAGGACCAUUGUAAGUAGTT against 9930022D16Rik 2.17, GCACUUACUCAUUAAUCACTT against Rnf20 -2.56, CCAACAGCAACGAUGACAATT against Thoc5 -2.94, CCAUCACGAGUGAAUUCGATT against Olfr945 -2.13, GGUUGGUAGACUGUGCUUGTT against Hgsnat -2.56, GAGAGAGGGAAUUUGCUCCTT against Pcdhb8 2.6
